# Laboratory results: publication PMC11062922 (Nature Chemical Biology, 2023)
# Where two headings read alike, the source gives them in different places.
# Experiments:
# STK3 = details: read-out: apparent Kd, n = 1
# STK4 = details: read-out: apparent Kd, n = 1
# [1] = compound concentrations:100 nM and 1000 nM (sheet 'Lestaurtinib' of Supplementary Table 1),run:Lestaurtinib_02367_R1,Plate:MR003
# [2] = compound concentrations:100 nM and 1000 nM (sheet 'Lestaurtinib' of Supplementary Table 1),run:Lestaurtinib_02367_R2,Plate:MR003
# [3] = compound concentrations:100 nM and 1000 nM (sheet 'Lestaurtinib' of Supplementary Table 1),run:Lestaurtinib_02367_R3,Plate:MR003
# [4] = compound concentrations:100 nM and 1000 nM (sheet 'Lestaurtinib' of Supplementary Table 1),run:Lestaurtinib_02381_R1,Plate:MR004
# [5] = compound concentrations:100 nM and 1000 nM (sheet 'Lestaurtinib' of Supplementary Table 1),run:Lestaurtinib_02381_R2,Plate:MR004
# [6] = compound concentrations:100 nM and 1000 nM (sheet 'Lestaurtinib' of Supplementary Table 1),run:Lestaurtinib_02407_R3,Plate:MR005
# [7] = compound concentrations:100 nM and 1000 nM (sheet 'Lestaurtinib' of Supplementary Table 1),run:Lestaurtinib_02422_R1,Plate:MR006
# [8] = compound concentrations:100 nM and 1000 nM (sheet 'Lestaurtinib' of Supplementary Table 1),run:Lestaurtinib_02422_R2,Plate:MR006
# [9] = compound concentrations:100 nM and 1000 nM (sheet 'Lestaurtinib' of Supplementary Table 1),run:Lestaurtinib_02437_R1,Plate:MR007
# [10] = compound concentrations:100 nM and 1000 nM (sheet 'Lestaurtinib' of Supplementary Table 1),run:Lestaurtinib_02437_R2,Plate:MR007
# [11] = compound concentrations:100 nM and 1000 nM (sheet 'Lestaurtinib' of Supplementary Table 1),run:Lestaurtinib_02438_R1,Plate:MR008
# [12] = compound concentrations:100 nM and 1000 nM (sheet 'Lestaurtinib' of Supplementary Table 1),run:Lestaurtinib_02443_R1,Plate:MR009
# [13] = compound concentrations:100 nM and 1000 nM (sheet 'Lestaurtinib' of Supplementary Table 1),run:Lestaurtinib_02473_R2,Plate:MR010
substance,measurement,setting,value
Lestaurtinib,potency estimated from few doses,STK3; [1],39.1 nM
same,potency estimated from few doses,STK3; [2],37.3 nM
same,potency estimated from few doses,STK3; [3],42.9 nM
same,potency estimated from few doses,STK3; [4],32.9 nM
same,potency estimated from few doses,STK3; [5],38.2 nM
same,potency estimated from few doses,"STK3; compound concentrations:100 nM and 1000 nM (sheet 'Lestaurtinib' of Supplementary Table 1),run:Lestaurtinib_02407_R1,Plate:MR005",40 nM
same,potency estimated from few doses,"STK3; compound concentrations:100 nM and 1000 nM (sheet 'Lestaurtinib' of Supplementary Table 1),run:Lestaurtinib_02407_R2,Plate:MR005",29.8 nM
same,potency estimated from few doses,STK3; [6],30.1 nM
same,potency estimated from few doses,STK3; [7],51.1 nM
same,potency estimated from few doses,STK3; [8],62.7 nM
same,potency estimated from few doses,STK3; [9],38.1 nM
same,potency estimated from few doses,STK3; [10],50.7 nM
same,potency estimated from few doses,STK3; [11],29.8 nM
same,potency estimated from few doses,STK3; [12],41.6 nM
same,potency estimated from few doses,"STK3; compound concentrations:100 nM and 1000 nM (sheet 'Lestaurtinib' of Supplementary Table 1),run:Lestaurtinib_02443_R2,Plate:MR009",39.1 nM
same,potency estimated from few doses,"STK3; compound concentrations:100 nM and 1000 nM (sheet 'Lestaurtinib' of Supplementary Table 1),run:Lestaurtinib_02473_R1,Plate:MR010",47.3 nM
same,potency estimated from few doses,STK3; [13],42.2 nM
same,potency estimated from few doses,"STK3; compound concentrations:100 nM and 1000 nM (sheet 'Lestaurtinib' of Supplementary Table 1),run:Lestaurtinib_02482_R1,Plate:MR011",27.1 nM
same,potency estimated from few doses,"STK3; compound concentrations:100 nM and 1000 nM (sheet 'Lestaurtinib' of Supplementary Table 1),run:Lestaurtinib_02482_R2,Plate:MR011",44.7 nM
same,potency estimated from few doses,"STK3; compound concentrations:100 nM and 1000 nM (sheet 'Lestaurtinib' of Supplementary Table 1),run:Lestaurtinib_02482_R3,Plate:MR011",40.8 nM
same,potency estimated from few doses,"STK3; compound concentrations:100 nM and 1000 nM (sheet 'Lestaurtinib' of Supplementary Table 1),run:Lestaurtinib_02487_R1,Plate:MR012",28.6 nM
same,potency estimated from few doses,"STK3; compound concentrations:100 nM and 1000 nM (sheet 'Lestaurtinib' of Supplementary Table 1),run:Lestaurtinib_02487_R3,Plate:MR012",38.9 nM
same,potency estimated from few doses,"STK3; compound concentrations:100 nM and 1000 nM (sheet 'Lestaurtinib' of Supplementary Table 1),run:Lestaurtinib_02496_R1,Plate:MR013",45 nM
same,potency estimated from few doses,"STK3; compound concentrations:100 nM and 1000 nM (sheet 'Lestaurtinib' of Supplementary Table 1),run:Lestaurtinib_02496_R3,Plate:MR013",48.7 nM
same,potency estimated from few doses,"STK3; compound concentrations:100 nM and 1000 nM (sheet 'Lestaurtinib' of Supplementary Table 1),run:Lestaurtinib_02566_R2,Plate:MR014",41 nM
same,potency estimated from few doses,"STK3; compound concentrations:100 nM and 1000 nM (sheet 'Lestaurtinib' of Supplementary Table 1),run:Lestaurtinib_02566_R3,Plate:MR014",24.5 nM
same,potency estimated from few doses,"STK3; compound concentrations:100 nM and 1000 nM (sheet 'Lestaurtinib' of Supplementary Table 1),run:Lestaurtinib_02572_R2,Plate:MR015",50.4 nM
same,potency estimated from few doses,"STK3; compound concentrations:100 nM and 1000 nM (sheet 'Lestaurtinib' of Supplementary Table 1),run:Lestaurtinib_02572_R3,Plate:MR015",58.4 nM
same,potency estimated from few doses,"STK3; compound concentrations:100 nM and 1000 nM (sheet 'Lestaurtinib' of Supplementary Table 1),run:Lestaurtinib_02577_R1,Plate:MR016",36 nM
same,potency estimated from few doses,"STK3; compound concentrations:100 nM and 1000 nM (sheet 'Lestaurtinib' of Supplementary Table 1),run:Lestaurtinib_02577_R2,Plate:MR016",45 nM
same,potency estimated from few doses,"STK3; compound concentrations:100 nM and 1000 nM (sheet 'Lestaurtinib' of Supplementary Table 1),run:Lestaurtinib_02584_R1,Plate:MR017",38.6 nM
same,potency estimated from few doses,"STK3; compound concentrations:100 nM and 1000 nM (sheet 'Lestaurtinib' of Supplementary Table 1),run:Lestaurtinib_02584_R3,Plate:MR017",47.5 nM
same,potency estimated from few doses,"STK3; compound concentrations:100 nM and 1000 nM (sheet 'Lestaurtinib' of Supplementary Table 1),run:Lestaurtinib_02601_R1,Plate:MR018",59.1 nM
same,potency estimated from few doses,"STK3; compound concentrations:100 nM and 1000 nM (sheet 'Lestaurtinib' of Supplementary Table 1),run:Lestaurtinib_02601_R2,Plate:MR018",39.6 nM
same,potency estimated from few doses,"STK3; compound concentrations:100 nM and 1000 nM (sheet 'Lestaurtinib' of Supplementary Table 1),run:Lestaurtinib_02606_R2,Plate:MR019",46.2 nM
same,potency estimated from few doses,"STK3; compound concentrations:100 nM and 1000 nM (sheet 'Lestaurtinib' of Supplementary Table 1),run:Lestaurtinib_02606_R3,Plate:MR019",47.4 nM
same,potency estimated from few doses,"STK3; compound concentrations:100 nM and 1000 nM (sheet 'Lestaurtinib' of Supplementary Table 1),run:Lestaurtinib_02624_R1,Plate:MR020",53.2 nM
same,potency estimated from few doses,"STK3; compound concentrations:100 nM and 1000 nM (sheet 'Lestaurtinib' of Supplementary Table 1),run:Lestaurtinib_02624_R2,Plate:MR020",42.5 nM
same,potency estimated from few doses,"STK3; compound concentrations:100 nM and 1000 nM (sheet 'Lestaurtinib' of Supplementary Table 1),run:Lestaurtinib_02624_R3,Plate:MR020",40.4 nM
same,potency estimated from few doses,"STK3; compound concentrations:100 nM and 1000 nM (sheet 'Lestaurtinib' of Supplementary Table 1),run:Lestaurtinib_02724_R1,Plate:MR021",44.8 nM
same,potency estimated from few doses,"STK3; compound concentrations:100 nM and 1000 nM (sheet 'Lestaurtinib' of Supplementary Table 1),run:Lestaurtinib_02724_R2,Plate:MR021",42.8 nM
same,potency estimated from few doses,"STK3; compound concentrations:100 nM and 1000 nM (sheet 'Lestaurtinib' of Supplementary Table 1),run:Lestaurtinib_02724_R3,Plate:MR021",38.4 nM
same,potency estimated from few doses,"STK3; compound concentrations:100 nM and 1000 nM (sheet 'Lestaurtinib' of Supplementary Table 1),run:Lestaurtinib_02748_R1,Plate:MR024",35.8 nM
same,potency estimated from few doses,"STK3; compound concentrations:100 nM and 1000 nM (sheet 'Lestaurtinib' of Supplementary Table 1),run:Lestaurtinib_02748_R3,Plate:MR024",40.1 nM
same,potency estimated from few doses,"STK3; compound concentrations:100 nM and 1000 nM (sheet 'Lestaurtinib' of Supplementary Table 1),run:Lestaurtinib_02765_R1,Plate:MR026",38.6 nM
same,potency estimated from few doses,"STK3; compound concentrations:100 nM and 1000 nM (sheet 'Lestaurtinib' of Supplementary Table 1),run:Lestaurtinib_02765_R2,Plate:MR026",37.7 nM
same,potency estimated from few doses,"STK3; compound concentrations:100 nM and 1000 nM (sheet 'Lestaurtinib' of Supplementary Table 1),run:Lestaurtinib_02766_R3,Plate:MR027",42.9 nM
same,potency estimated from few doses,"STK3; compound concentrations:100 nM and 1000 nM (sheet 'Lestaurtinib' of Supplementary Table 1),run:Lestaurtinib_02768_R1,Plate:MR028",31.9 nM
same,potency estimated from few doses,"STK3; compound concentrations:100 nM and 1000 nM (sheet 'Lestaurtinib' of Supplementary Table 1),run:Lestaurtinib_02768_R3,Plate:MR028",40.1 nM
same,potency estimated from few doses,"STK3; compound concentrations:100 nM and 1000 nM (sheet 'Lestaurtinib' of Supplementary Table 1),run:Lestaurtinib_02795_R1,Plate:MR022",43.4 nM
same,potency estimated from few doses,"STK3; compound concentrations:100 nM and 1000 nM (sheet 'Lestaurtinib' of Supplementary Table 1),run:Lestaurtinib_02795_R2,Plate:MR022",27.8 nM
same,potency estimated from few doses,"STK3; compound concentrations:100 nM and 1000 nM (sheet 'Lestaurtinib' of Supplementary Table 1),run:Lestaurtinib_02795_R3,Plate:MR022",141 nM
same,potency estimated from few doses,"STK3; compound concentrations:100 nM and 1000 nM (sheet 'Lestaurtinib' of Supplementary Table 1),run:Lestaurtinib_02802_R1,Plate:MR029",22.4 nM
same,potency estimated from few doses,"STK3; compound concentrations:100 nM and 1000 nM (sheet 'Lestaurtinib' of Supplementary Table 1),run:Lestaurtinib_02802_R3,Plate:MR029",47.8 nM
same,potency estimated from few doses,"STK3; compound concentrations:100 nM and 1000 nM (sheet 'Lestaurtinib' of Supplementary Table 1),run:Lestaurtinib_02896_R1,Plate:MR030",38.8 nM
same,potency estimated from few doses,"STK3; compound concentrations:100 nM and 1000 nM (sheet 'Lestaurtinib' of Supplementary Table 1),run:Lestaurtinib_02896_R2,Plate:MR030",37.2 nM
same,potency estimated from few doses,"STK3; compound concentrations:100 nM and 1000 nM (sheet 'Lestaurtinib' of Supplementary Table 1),run:Lestaurtinib_02896_R3,Plate:MR030",37.9 nM
same,potency estimated from few doses,"STK3; compound concentrations:100 nM and 1000 nM (sheet 'Lestaurtinib' of Supplementary Table 1),run:Lestaurtinib_03172_R1,Plate:MR031",35 nM
same,potency estimated from few doses,"STK3; compound concentrations:100 nM and 1000 nM (sheet 'Lestaurtinib' of Supplementary Table 1),run:Lestaurtinib_03172_R3,Plate:MR031",39.7 nM
same,potency estimated from few doses,"STK3; compound concentrations:100 nM and 1000 nM (sheet 'Lestaurtinib' of Supplementary Table 1),run:Lestaurtinib_03252_R2,Plate:MR032",48.1 nM
same,potency estimated from few doses,"STK3; compound concentrations:100 nM and 1000 nM (sheet 'Lestaurtinib' of Supplementary Table 1),run:Lestaurtinib_03260_R3,Plate:MR033",36.6 nM
same,potency estimated from few doses,"STK4; compound concentrations:100 nM and 1000 nM (sheet 'Lestaurtinib' of Supplementary Table 1),run:Lestaurtinib_02339_R1,Plate:MR001",42 nM
same,potency estimated from few doses,"STK4; compound concentrations:100 nM and 1000 nM (sheet 'Lestaurtinib' of Supplementary Table 1),run:Lestaurtinib_02339_R2,Plate:MR001",40.1 nM
same,potency estimated from few doses,"STK4; compound concentrations:100 nM and 1000 nM (sheet 'Lestaurtinib' of Supplementary Table 1),run:Lestaurtinib_02339_R3,Plate:MR001",27.7 nM
same,potency estimated from few doses,"STK4; compound concentrations:100 nM and 1000 nM (sheet 'Lestaurtinib' of Supplementary Table 1),run:Lestaurtinib_02364_R1,Plate:MR002",35.9 nM
same,potency estimated from few doses,"STK4; compound concentrations:100 nM and 1000 nM (sheet 'Lestaurtinib' of Supplementary Table 1),run:Lestaurtinib_02364_R2,Plate:MR002",43 nM
same,potency estimated from few doses,"STK4; compound concentrations:100 nM and 1000 nM (sheet 'Lestaurtinib' of Supplementary Table 1),run:Lestaurtinib_02364_R3,Plate:MR002",43.2 nM
same,potency estimated from few doses,STK4; [1],35.7 nM
same,potency estimated from few doses,STK4; [2],35 nM
same,potency estimated from few doses,STK4; [3],39.1 nM
same,potency estimated from few doses,STK4; [4],35.8 nM
same,potency estimated from few doses,STK4; [5],36.2 nM
same,potency estimated from few doses,STK4; [6],33 nM
same,potency estimated from few doses,STK4; [7],44.8 nM
same,potency estimated from few doses,STK4; [8],50.1 nM
same,potency estimated from few doses,"STK4; compound concentrations:100 nM and 1000 nM (sheet 'Lestaurtinib' of Supplementary Table 1),run:Lestaurtinib_02422_R3,Plate:MR006",45.3 nM
same,potency estimated from few doses,STK4; [9],42 nM
same,potency estimated from few doses,STK4; [10],41.6 nM
same,potency estimated from few doses,"STK4; compound concentrations:100 nM and 1000 nM (sheet 'Lestaurtinib' of Supplementary Table 1),run:Lestaurtinib_02437_R3,Plate:MR007",4.01 nM
same,potency estimated from few doses,STK4; [11],36.6 nM
same,potency estimated from few doses,"STK4; compound concentrations:100 nM and 1000 nM (sheet 'Lestaurtinib' of Supplementary Table 1),run:Lestaurtinib_02438_R3,Plate:MR008",38.2 nM
same,potency estimated from few doses,STK4; [12],38.6 nM
same,potency estimated from few doses,"STK4; compound concentrations:100 nM and 1000 nM (sheet 'Lestaurtinib' of Supplementary Table 1),run:Lestaurtinib_02443_R3,Plate:MR009",36.6 nM
same,potency estimated from few doses,STK4; [13],44.6 nM
same,potency estimated from few doses,"STK4; compound concentrations:100 nM and 1000 nM (sheet 'Lestaurtinib' of Supplementary Table 1),run:Lestaurtinib_02473_R3,Plate:MR010",37.7 nM
